Reference: PubChem BioAssay (EPA / NIEHS)
Results filed as inconclusive are left out. Calls of active or inactive are those of the source. Rule for the calls, unless noted: active = hit-call score of the fitted dose curve at least 0.9, where 1 is the maximum; inactive = score below 0.9.

Legend:
[1] = BSK_3C_Proliferation: Cell Proliferation Assessment in the BioMAP Diversity Plus: 3C Assay (AID 2283006); conditions: primary human endothelial cells (HUVEC);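 for AC50: potency may reflect either rise or fall in cell number versus DMSO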
In short: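 Subconfluent HUVEC (3C system) cultured with chemical; relative cell number read at 48 h by sulforhodamine B total-protein staining (0.1% SRB after 10% TCA fixation, 560 nm). Bidirectional fit relative to DMSO.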

[2] = target: Peroxisome proliferator-activated receptor gamma (Homo sapiens) (UniProt P37231); assay: ATG_PPARg_TRANS: Attagene TRANS-FACTORIAL HepG2 Assay for human Peroxisome Proliferator-activated Receptor-gamma (PPARg) (AID 2283007; active = hit-call score of the fitted dose curve at least 0.9, where 1 is the maximum)
Sequence of Peroxisome proliferator-activated receptor gamma (Homo sapiens) (P37231 whole entry, looked up): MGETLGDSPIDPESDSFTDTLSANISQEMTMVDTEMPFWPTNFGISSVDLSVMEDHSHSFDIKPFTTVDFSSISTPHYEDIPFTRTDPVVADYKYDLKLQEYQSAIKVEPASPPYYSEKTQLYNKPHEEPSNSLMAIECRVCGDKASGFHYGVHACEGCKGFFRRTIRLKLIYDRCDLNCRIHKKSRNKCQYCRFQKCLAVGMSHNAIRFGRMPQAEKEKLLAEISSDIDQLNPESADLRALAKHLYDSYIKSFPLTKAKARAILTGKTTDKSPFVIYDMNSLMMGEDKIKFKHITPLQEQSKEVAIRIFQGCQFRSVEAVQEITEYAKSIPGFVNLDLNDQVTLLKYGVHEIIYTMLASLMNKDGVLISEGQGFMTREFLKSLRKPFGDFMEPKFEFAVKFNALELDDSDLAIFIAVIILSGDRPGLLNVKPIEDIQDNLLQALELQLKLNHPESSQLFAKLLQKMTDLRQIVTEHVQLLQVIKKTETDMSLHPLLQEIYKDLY
In short: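 Multiplexed reporter transcription units in HepG2, 24 h dosing, reporter transcripts quantified by fluorescent RT-PCR and capillary electrophoresis. Increase over DMSO scored.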

[3] = target: human RAR-related Orphan Receptor gamma (RORg), RORC (gene 6097) (UniProt P51449); assay: ATG_RORg_TRANS: Attagene TRANS-FACTORIAL HepG2 Assay for human RAR-related Orphan Receptor gamma (RORg) (AID 2283011; active = hit-call score of the fitted dose curve at least 0.9, where 1 is the maximum)
Sequence of human RAR-related Orphan Receptor gamma (RORg), RORC (gene 6097) (P51449 whole entry, looked up, the tested form may be a part): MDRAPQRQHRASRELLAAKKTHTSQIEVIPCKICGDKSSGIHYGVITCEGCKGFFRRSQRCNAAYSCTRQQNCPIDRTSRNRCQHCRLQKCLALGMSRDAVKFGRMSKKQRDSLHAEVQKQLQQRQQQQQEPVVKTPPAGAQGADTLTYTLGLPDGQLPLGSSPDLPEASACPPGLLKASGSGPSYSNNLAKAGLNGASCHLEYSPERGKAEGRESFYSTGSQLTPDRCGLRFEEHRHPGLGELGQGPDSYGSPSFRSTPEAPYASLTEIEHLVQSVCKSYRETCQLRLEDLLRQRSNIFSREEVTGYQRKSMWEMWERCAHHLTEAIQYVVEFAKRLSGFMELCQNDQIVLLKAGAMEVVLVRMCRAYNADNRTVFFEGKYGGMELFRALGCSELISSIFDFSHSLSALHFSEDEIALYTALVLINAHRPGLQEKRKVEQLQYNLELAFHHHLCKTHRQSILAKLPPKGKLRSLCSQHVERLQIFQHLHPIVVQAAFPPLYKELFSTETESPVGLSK
In short: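 First, HepG2 liver cells were transfected with GAL4-UAS-driven reporter constructs and the RORg-Gal4 fusion. Next, they were treated with chemical for 24 h. Finally, reporter mRNA was quantified by RT-PCR and capillary electrophoresis, with upward activity fitted against DMSO.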

[4] = read-out: E-selectin (Homo sapiens) (UniProt P16581); assay: BSK_3C_Eselectin: BioMAP Diversity Plus: 3C Assay for Eselectin Biomarker Activity (AID 2283015); conditions: primary human endothelial cells (HUVEC); actives raise or lower the signal;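 for outcome: cell surface E-selectin protein quantified by ELISA 24 h after dosing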
In short: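 ELISA read-out of E-selectin on endothelial monolayers after 24 h chemical treatment. Human umbilical vein primary cells served as the system, with DMSO defining baseline activity for bidirectional fitting.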

[5] = read-out: Interleukin-1 alpha (IL1a), IL1A (gene 3552); assay: BSK_BE3C_IL1a: BioMAP Diversity Plus: BE3C Assay for Interleukin-1 alpha (IL1a) Biomarker Activity (AID 2283016); conditions: primary human bronchial epithelial cells; actives raise or lower the signal
In short: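 Human primary bronchial epithelial cells, 24 h chemical exposure; IL-1a quantified by ELISA, fitted bidirectionally against DMSO. Cytotoxicity assessed in parallel by SRB total-protein staining at the time of measurement.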

[6] = read-out: Monocyte Chemoattractant Protein-1 (MCP1), CCL2 (gene 6347); assay: BSK_3C_MCP1: BioMAP Diversity Plus: 3C Assay for Monocyte Chemoattractant Protein-1 (MCP1) Biomarker Activity (AID 2283017); conditions: primary human endothelial cells (HUVEC); actives raise or lower the signal
In short: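 ELISA read-out of MCP-1 from human umbilical vein endothelial cell cultures harvested 24 h post-dosing. Gain or loss of signal was fitted relative to DMSO.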

[7] = read-out: Monocyte Chemoattractant Protein-1 (MCP1), CCL2 (gene 6347); assay: BSK_4H_MCP1: BioMAP Diversity Plus: 4H Assay for Monocyte Chemoattractant Protein-1 (MCP1) Biomarker Activity (AID 2283018); conditions: primary human endothelial cells (HUVEC); actives raise or lower the signal
In short: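 Human umbilical vein endothelial cells (4H system) exposed to chemicals for 24 h in 96-well format. MCP-1 measured by ELISA; bidirectional fitting against DMSO, with SRB total-protein staining in parallel cultures for cytotoxicity.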

[8] = read-out: Human Leukocyte Antigen - DR isotype (HLADR), HLA-DRA (gene 3122); assay: BSK_3C_HLADR: BioMAP Diversity Plus: 3C Assay for Human Leukocyte Antigen - DR isotype (HLADR) Biomarker Activity (AID 2283019); conditions: primary human endothelial cells (HUVEC); actives raise or lower the signal;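 for outcome: ELISA of cell-surface HLA-DR on HUVEC 24 h after dosing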
In short: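 ELISA readout of surface HLA-DR on human umbilical vein endothelium, taken 24 h after chemical treatment. Gain- and loss-of-signal were both fitted relative to DMSO.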

[9] = read-out: Interleukin-8 (IL8), CXCL8 (gene 3576); assay: BSK_3C_IL8: BioMAP Diversity Plus: 3C Assay for Interleukin-8 (IL8) Biomarker Activity (AID 2283020); conditions: primary human endothelial cells (HUVEC); actives raise or lower the signal
In short: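 Primary human umbilical vein endothelial cells were dosed for 24 h. IL-8 was quantified by ELISA and fitted bidirectionally against DMSO. Cytotoxicity was assessed in parallel cultures by SRB staining at 560 nm.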

[10] = read-out: Monokine induced gamma interferon (MIG), CXCL9 (gene 4283); assay: BSK_3C_MIG: BioMAP Diversity Plus: 3C Assay for Monokine induced gamma interferon (MIG) Biomarker Activity (AID 2283021); conditions: primary human endothelial cells (HUVEC); actives raise or lower the signal;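 for AC50: MIG protein level measured by immunoassay in the treated endothelial cultures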
In short: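 HUVEC primary endothelial cultures dosed with chemical; MIG quantified by ELISA at 24 h. Data fitted bidirectionally against DMSO control, with parallel SRB total-protein staining for cytotoxicity.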

[11] = BSK_3C_SRB: Viability Assessment in the BioMAP Diversity Plus: 3C Assay (AID 2283023); conditions: primary human endothelial cells (HUVEC);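 note: fitted both ways against DMSO so a hit may be signal rise or drop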
In short: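 Absorbance at 560 nm of sulforhodamine B-stained (0.1%) total protein served as a cytotoxicity readout in human umbilical vein endothelial cells, 24 h after chemical treatment. Signal was fitted bidirectionally relative to DMSO.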

[12] = read-out: Matrix Metallopeptidase 1 (MMP1), MMP1 (gene 4312); assay: BSK_BE3C_MMP1: BioMAP Diversity Plus: BE3C Assay for Matrix Metallopeptidase 1 (MMP1) Biomarker Activity (AID 2283024); conditions: primary human bronchial epithelial cells; actives raise or lower the signal
In short: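 Human primary bronchial epithelial cells (BE3C system) dosed for 24 h; MMP-1 quantified by ELISA. Bidirectional fit against DMSO; cytotoxicity tracked in parallel cultures by SRB total-protein staining.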

[13] = BSK_3C_Vis: BioMAP Diversity Plus: 3C Assay for Morphology Visualization (AID 2283025); conditions: primary human endothelial cells (HUVEC);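 note: fitted both ways so gain or loss versus DMSO counts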;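 for AC50: light microscopy image of cell morphology used as background control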
In short: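 Human umbilical vein endothelial cell morphology was inspected by light microscopy 24 h after chemical dosing; scored bidirectionally relative to DMSO.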

[14] = target: Retinoic acid receptor RXR-alpha (Homo sapiens) (UniProt P19793); assay: ATG_RXRa_TRANS: Attagene TRANS-FACTORIAL HepG2 Assay for human Retinoid X Receptor alpha (RXRa) (AID 2283012; active = hit-call score of the fitted dose curve at least 0.9, where 1 is the maximum)
Sequence of Retinoic acid receptor RXR-alpha (Homo sapiens) (P19793 whole entry, looked up, the tested form may be a part): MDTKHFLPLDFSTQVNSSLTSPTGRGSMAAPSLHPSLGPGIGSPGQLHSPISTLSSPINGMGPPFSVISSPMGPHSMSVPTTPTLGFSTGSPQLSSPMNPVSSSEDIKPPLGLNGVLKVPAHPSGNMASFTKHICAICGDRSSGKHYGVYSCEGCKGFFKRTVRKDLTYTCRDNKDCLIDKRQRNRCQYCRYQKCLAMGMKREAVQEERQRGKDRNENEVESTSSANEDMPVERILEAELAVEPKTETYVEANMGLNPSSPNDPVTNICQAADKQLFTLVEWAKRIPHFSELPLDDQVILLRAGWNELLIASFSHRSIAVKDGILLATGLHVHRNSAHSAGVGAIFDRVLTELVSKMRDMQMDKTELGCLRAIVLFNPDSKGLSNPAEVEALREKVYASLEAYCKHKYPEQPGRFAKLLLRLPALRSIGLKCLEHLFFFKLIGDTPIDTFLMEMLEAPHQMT
In short: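 HepG2 cells transiently transfected with GAL4-UAS reporter units and chimeric RXRa-Gal4 protein, treated 24 h. Reporter mRNA measured by RT-PCR, fluorescent labelling, HpaI digestion and capillary electrophoresis. Induction fitted against DMSO.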

[15] = target: human Thyroid Receptor alpha (THRa1), THRA (gene 7067) (UniProt P10827); assay: ATG_THRa1_TRANS: Attagene TRANS-FACTORIAL HepG2 Assay for human Thyroid Receptor alpha (THRa1) (AID 2283014; active = hit-call score of the fitted dose curve at least 0.9, where 1 is the maximum)
Sequence of human Thyroid Receptor alpha (THRa1), THRA (gene 7067) (P10827 whole entry, looked up, the tested form may be a part): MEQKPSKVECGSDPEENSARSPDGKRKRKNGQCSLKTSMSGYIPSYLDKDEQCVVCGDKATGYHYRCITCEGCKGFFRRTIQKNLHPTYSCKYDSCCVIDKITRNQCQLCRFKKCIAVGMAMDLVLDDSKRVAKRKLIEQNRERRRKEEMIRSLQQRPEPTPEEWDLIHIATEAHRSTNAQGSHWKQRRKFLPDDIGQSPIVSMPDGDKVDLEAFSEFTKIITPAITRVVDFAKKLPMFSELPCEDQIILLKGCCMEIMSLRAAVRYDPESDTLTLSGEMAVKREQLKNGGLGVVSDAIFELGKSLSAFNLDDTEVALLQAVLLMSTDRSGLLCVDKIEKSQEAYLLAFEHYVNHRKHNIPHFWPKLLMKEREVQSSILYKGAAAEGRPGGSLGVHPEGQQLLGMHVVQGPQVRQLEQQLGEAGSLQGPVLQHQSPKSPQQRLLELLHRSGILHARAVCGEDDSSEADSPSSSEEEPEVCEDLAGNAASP
In short: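 Reporter transcript induction, read by capillary electrophoresis of 6-FAM-labelled RT-PCR products, reflects activity of a transfected THRa1-Gal4 fusion in HepG2 liver cells. Cells were dosed for 24 h; activity was fitted in the positive direction against DMSO.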

[16] = target: human Retinoid X Receptor beta (RXRb), RXRB (gene 6257) (UniProt P28702); assay: ATG_RXRb_TRANS: Attagene TRANS-FACTORIAL HepG2 Assay for human Retinoid X Receptor beta (RXRb) (AID 2283013; active = hit-call score of the fitted dose curve at least 0.9, where 1 is the maximum)
Sequence of human Retinoid X Receptor beta (RXRb), RXRB (gene 6257) (P28702 whole entry, looked up, the tested form may be a part): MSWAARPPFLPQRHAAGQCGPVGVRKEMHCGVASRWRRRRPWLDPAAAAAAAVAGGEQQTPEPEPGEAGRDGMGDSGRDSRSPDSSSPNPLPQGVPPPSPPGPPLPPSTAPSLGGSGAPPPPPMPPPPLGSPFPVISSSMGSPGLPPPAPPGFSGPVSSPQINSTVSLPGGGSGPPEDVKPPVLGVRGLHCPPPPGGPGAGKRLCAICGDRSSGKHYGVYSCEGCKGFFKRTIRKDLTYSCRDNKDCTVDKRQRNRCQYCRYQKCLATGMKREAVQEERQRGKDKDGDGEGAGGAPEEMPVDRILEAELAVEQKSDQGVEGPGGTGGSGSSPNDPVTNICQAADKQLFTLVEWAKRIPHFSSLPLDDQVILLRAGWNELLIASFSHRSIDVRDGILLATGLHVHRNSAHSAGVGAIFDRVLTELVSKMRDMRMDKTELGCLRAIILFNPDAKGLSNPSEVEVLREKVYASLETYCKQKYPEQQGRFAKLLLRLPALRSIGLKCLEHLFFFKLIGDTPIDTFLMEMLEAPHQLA
In short: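 HepG2 cells were transiently transfected with multiplexed GAL4-UAS reporters and a chimeric RXRb-Gal4 construct, then exposed for 24 h. Reporter mRNA was quantified by RT-PCR, FAM labeling, HpaI digestion and capillary electrophoresis; gain of signal was scored against DMSO.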

[17] = target: human Vitamin D Receptor (VDR), VDR (gene 7421) (UniProt P11473); assay: ATG_VDR_TRANS: Attagene TRANS-FACTORIAL HepG2 Assay for human Vitamin D Receptor (VDR) (AID 2283022; active = hit-call score of the fitted dose curve at least 0.9, where 1 is the maximum)
Sequence of human Vitamin D Receptor (VDR), VDR (gene 7421) (P11473 whole entry, looked up, the tested form may be a part): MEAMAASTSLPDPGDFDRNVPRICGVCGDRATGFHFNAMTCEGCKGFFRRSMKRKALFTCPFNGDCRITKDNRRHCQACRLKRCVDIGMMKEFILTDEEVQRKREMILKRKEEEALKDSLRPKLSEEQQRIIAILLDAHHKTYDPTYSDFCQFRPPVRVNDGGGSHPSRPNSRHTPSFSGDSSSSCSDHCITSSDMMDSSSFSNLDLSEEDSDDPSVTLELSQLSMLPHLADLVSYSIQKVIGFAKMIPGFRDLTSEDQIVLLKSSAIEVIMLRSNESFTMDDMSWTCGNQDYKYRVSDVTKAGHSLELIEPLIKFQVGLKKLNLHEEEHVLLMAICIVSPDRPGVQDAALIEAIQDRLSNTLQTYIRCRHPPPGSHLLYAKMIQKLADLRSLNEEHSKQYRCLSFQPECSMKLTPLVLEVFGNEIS
In short: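 Steps: transfect HepG2 with GAL4-UAS-driven reporter constructs; dose compounds 24 h; isolate RNA, reverse-transcribe, PCR-amplify with 6-FAM-labelled primer extension and HpaI digestion; quantify fragments by capillary electrophoresis relative to DMSO.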

[18] = target: human Retinoic Acid Receptor gamma (RARg), RARG (gene 5916) (UniProt P13631); assay: ATG_RARg_TRANS: Attagene TRANS-FACTORIAL HepG2 Assay for human Retinoic Acid Receptor gamma (RARg) (AID 2283009; active = hit-call score of the fitted dose curve at least 0.9, where 1 is the maximum)
Sequence of human Retinoic Acid Receptor gamma (RARg), RARG (gene 5916) (P13631 whole entry, looked up, the tested form may be a part): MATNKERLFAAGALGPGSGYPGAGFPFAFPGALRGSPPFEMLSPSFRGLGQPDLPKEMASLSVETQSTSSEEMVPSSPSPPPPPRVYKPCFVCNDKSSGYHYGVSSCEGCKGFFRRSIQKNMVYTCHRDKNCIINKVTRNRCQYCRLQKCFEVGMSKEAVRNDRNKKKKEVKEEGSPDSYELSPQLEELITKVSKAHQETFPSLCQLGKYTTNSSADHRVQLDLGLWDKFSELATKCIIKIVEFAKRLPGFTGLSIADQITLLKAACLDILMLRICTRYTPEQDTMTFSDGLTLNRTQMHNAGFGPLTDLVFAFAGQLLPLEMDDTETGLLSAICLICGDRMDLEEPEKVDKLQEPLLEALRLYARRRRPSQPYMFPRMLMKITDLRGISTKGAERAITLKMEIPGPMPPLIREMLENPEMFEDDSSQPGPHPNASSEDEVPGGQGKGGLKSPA
In short: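 HepG2 transiently transfected with GAL4-UAS reporter units and chimeric NR-Gal4 constructs; 24 h compound exposure. Reporter mRNA quantified by RT-PCR, FAM labeling, HpaI digestion and capillary electrophoresis; gain-of-signal versus DMSO.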

Sequence of E-selectin (Homo sapiens) (P16581 whole entry, looked up): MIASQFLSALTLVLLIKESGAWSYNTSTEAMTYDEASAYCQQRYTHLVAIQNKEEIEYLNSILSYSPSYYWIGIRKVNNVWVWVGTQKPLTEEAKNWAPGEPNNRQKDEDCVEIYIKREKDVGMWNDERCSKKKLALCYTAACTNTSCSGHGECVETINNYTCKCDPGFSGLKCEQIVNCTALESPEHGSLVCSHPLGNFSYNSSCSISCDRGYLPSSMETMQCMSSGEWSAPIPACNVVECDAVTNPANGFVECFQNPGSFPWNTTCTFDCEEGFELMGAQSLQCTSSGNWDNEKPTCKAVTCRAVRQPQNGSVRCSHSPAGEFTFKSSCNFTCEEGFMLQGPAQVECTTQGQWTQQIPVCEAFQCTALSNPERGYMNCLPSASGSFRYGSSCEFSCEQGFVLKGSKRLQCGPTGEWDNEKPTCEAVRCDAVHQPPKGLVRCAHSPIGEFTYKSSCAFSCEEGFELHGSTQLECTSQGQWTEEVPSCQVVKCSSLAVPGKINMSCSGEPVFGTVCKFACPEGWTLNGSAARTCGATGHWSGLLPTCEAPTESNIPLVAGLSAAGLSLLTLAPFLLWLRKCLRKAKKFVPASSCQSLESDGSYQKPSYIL

Cn1cc(-c2ccccc2)c(=O)c(-c2cccc(C(F)(F)F)c2)c1
outcome [1]: inactive | outcome [2]: inactive | outcome [3]: inactive | outcome [4]: inactive | outcome [5]: inactive | outcome [6]: inactive | outcome [7]: inactive | outcome [8]: inactive | outcome [9]: inactive | outcome [10]: inactive | outcome [11]: inactive | outcome [12]: inactive | outcome [13]: inactive

CN(C)C(=O)Nc1ccc(Cl)cc1
outcome [1]: inactive | outcome [2]: inactive | outcome [14]: inactive | outcome [15]: inactive | outcome [4]: inactive | outcome [5]: inactive | outcome [6]: inactive | outcome [7]: inactive | outcome [8]: inactive | outcome [9]: inactive | outcome [10]: inactive | outcome [11]: inactive | outcome [13]: inactive

CNC(=O)Oc1cccc2c1OC(C)(C)C2
outcome [1]: inactive | outcome [2]: inactive | outcome [14]: inactive | AC50 [16]: 58.7 µM (active) | outcome [15]: inactive | outcome [4]: inactive | outcome [5]: inactive | outcome [6]: inactive | outcome [7]: inactive | outcome [8]: inactive | outcome [9]: inactive | outcome [10]: inactive | outcome [17]: inactive | outcome [11]: inactive | outcome [12]: inactive | outcome [13]: inactive

Clc1ccc(C(c2ccc(Cl)cc2)C(Cl)(Cl)Cl)cc1
AC50 [1]: 20.1 µM (active) | outcome [2]: inactive | outcome [16]: inactive | outcome [15]: inactive | AC50 [4]: 29.2 µM (active) | outcome [5]: inactive | AC50 [6]: 26.9 µM (active) | AC50 [8]: 25.8 µM (active) | AC50 [9]: 22.7 µM (active) | AC50 [10]: 34.5 µM (active) | outcome [17]: inactive | AC50 [11]: 28.5 µM (active) | AC50 [13]: 37.3 µM (active)

CCCCCCCCn1sccc1=O
AC50 [1]: 0.796 µM (active) | AC50 [2]: 9.45 µM (active) | outcome [3]: inactive | AC50 [16]: 15.4 µM (active) | AC50 [4]: 12.6 µM (active) | AC50 [6]: 9.73 µM (active) | AC50 [7]: 8.07 µM (active) | AC50 [8]: 5.11 µM (active) | AC50 [9]: 12.4 µM (active) | AC50 [10]: 11.6 µM (active) | AC50 [11]: 20.8 µM (active) | AC50 [13]: 12.9 µM (active)

Nc1ccc(Cc2ccc(N)cc2)cc1
outcome [1]: inactive | outcome [2]: inactive | outcome [3]: inactive | outcome [14]: inactive | outcome [15]: inactive | outcome [4]: inactive | outcome [5]: inactive | outcome [6]: inactive | outcome [7]: inactive | outcome [8]: inactive | outcome [9]: inactive | outcome [10]: inactive | outcome [17]: inactive | outcome [11]: inactive | outcome [13]: inactive

N#CC(Br)Br
outcome [1]: inactive | outcome [2]: inactive | outcome [14]: inactive | outcome [16]: inactive | outcome [4]: inactive | outcome [5]: inactive | outcome [6]: inactive | outcome [7]: inactive | outcome [8]: inactive | outcome [9]: inactive | outcome [10]: inactive | outcome [11]: inactive | outcome [12]: inactive | outcome [13]: inactive

ClCCOCCCl
outcome [1]: inactive | outcome [2]: inactive | outcome [18]: inactive | outcome [14]: inactive | outcome [16]: inactive | outcome [15]: inactive | outcome [4]: inactive | outcome [6]: inactive | outcome [7]: inactive | outcome [8]: inactive | outcome [9]: inactive | outcome [10]: inactive | outcome [11]: inactive | outcome [13]: inactive

COc1cc(C=O)cc2c1[C@H](COC(N)=O)[C@]1(OC(C)=O)ON2C[C@H]2[C@@H]1N2C(C)=O
AC50 [1]: 0.369 µM (active) | outcome [2]: inactive | outcome [3]: inactive | AC50 [4]: 10.8 µM (active) | AC50 [5]: 2.63 µM (active) | AC50 [6]: 6.85 µM (active) | AC50 [7]: 3.22 µM (active) | AC50 [8]: 15.9 µM (active) | AC50 [9]: 11.9 µM (active) | AC50 [10]: 29.2 µM (active) | AC50 [11]: 6.86 µM (active) | AC50 [12]: 3.3 µM (active) | AC50 [13]: 10.3 µM (active)
